These results are taken from PubChem BioAssay (NCATS).

Values joined by “and” are separate entries in the source; they are usually repeats but may differ in a detail not shown here. Identical values can stand only once. Results filed as inconclusive are left out. Active and inactive are the calls of the source. Calls come from the whole dose curve; as a rule, active = well fitted inhibition curve with a large enough effect; inconclusive = small, poorly fitted or top-dose-only effect; inactive = flat fitted curve, though single readings scatter.
% is set by controls: 0 for no effect and ±100 for the full control effect; potency is the fitted concentration of half-maximal effect.

Chain of Ubiquitin carboxyl-terminal hydrolase 1 (Homo sapiens) (O94782 whole entry, looked up): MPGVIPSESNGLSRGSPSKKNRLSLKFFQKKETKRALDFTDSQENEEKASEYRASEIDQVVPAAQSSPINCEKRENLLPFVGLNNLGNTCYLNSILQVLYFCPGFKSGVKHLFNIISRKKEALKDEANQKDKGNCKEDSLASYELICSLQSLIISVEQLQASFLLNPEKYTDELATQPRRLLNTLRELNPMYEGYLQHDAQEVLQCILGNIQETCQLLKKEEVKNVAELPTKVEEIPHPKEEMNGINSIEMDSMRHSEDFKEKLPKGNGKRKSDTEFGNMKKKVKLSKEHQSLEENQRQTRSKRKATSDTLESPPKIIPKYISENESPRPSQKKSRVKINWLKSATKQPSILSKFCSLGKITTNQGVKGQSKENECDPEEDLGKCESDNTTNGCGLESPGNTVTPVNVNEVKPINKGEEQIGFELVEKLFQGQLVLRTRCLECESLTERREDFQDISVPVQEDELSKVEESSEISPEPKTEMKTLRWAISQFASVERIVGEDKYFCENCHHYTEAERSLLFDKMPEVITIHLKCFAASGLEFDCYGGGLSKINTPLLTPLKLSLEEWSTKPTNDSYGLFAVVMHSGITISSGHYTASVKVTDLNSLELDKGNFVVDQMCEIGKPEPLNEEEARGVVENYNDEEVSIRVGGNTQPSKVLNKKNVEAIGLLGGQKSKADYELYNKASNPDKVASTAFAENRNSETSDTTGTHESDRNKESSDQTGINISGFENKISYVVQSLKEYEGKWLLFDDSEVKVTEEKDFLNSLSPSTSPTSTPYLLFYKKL

This test has as its target Ubiquitin carboxyl-terminal hydrolase 1 (Homo sapiens) (UniProt O94782). Briefly: Inhibitors of USP1/UAF1: Pilot qHTS (AID 504865).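 For activity change, negative = inhibition: rhodamine fluorescence freed from ubiquitin-rhodamine substrate followed over time; top concentration of the series differs between compounds.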 Note: nearly all actives have a fitted effect of over 35% in size. As to conditions: purified USP1/UAF1, Ub-rhodamine cleavage fluorescence; series mostly up to 114 µM; activity change, negative = inhibition: at the top concentration. The method, boiled down:
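Kinetic fluorescence assay: 1nM USP1/UAF1, 15 min compound preincubation, then 150nM Ub-Rho; 480/540 nm.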
`Cc1ncc(CSSCc2cnc(C)c(O)c2CO)c(CO)c1O`: the “activity change, negative = inhibition” value was -12.8% (inactive). `OC(CCN1CCCCC1)(c1ccccc1)c1ccccc1`: the “activity change, negative = inhibition” value was -1.85% (inactive). On the same count and under the same terms, the value for `c1ccc(CNCCNCc2ccccc2)cc1` was 3.39% (inactive). In the case of `CCCCOc1ccc(C(=O)CCN2CCCCC2)cc1`, the Potency result was “inactive”. On to `Nc1ccc(/C=C/c2ccc(N)cc2S(=O)(=O)O)c(S(=O)(=O)O)c1`, for which the “activity change, negative = inhibition” value was -3.84% (inactive). Still for that read-out and setting: next, `CO/N=C1\CN(c2nc3c(cc2F)c(=O)c(C(=O)O)cn3C2CC2)CC1CN` (configuration not stated): -7.39% (inactive). In the case of `NC(=NCCCCCCN=C(N)/N=C(\N)Nc1ccc(Cl)cc1)/N=C(\N)Nc1ccc(Cl)cc1`, the Potency was 56.2 µM (active) and 50.1 µM (active). As to `CCCC(=O)Nc1ccc(OCC(O)CNC(C)C)c(C(C)=O)c1` (configuration not stated), the “activity change, negative = inhibition” value was -10.3% (inactive). The same measure, in the same setting: the value for `CC(=O)N/N=C/c1ccc([N+](=O)[O-])o1` was -14.4% (inactive); that for `CCCN1CCCC[C@H]1C(=O)Nc1c(C)cccc1C` was -5.07% (inactive). Still for that read-out and setting: the value for `Cc1ccc(O)c2ncccc12` was 4.21% (inactive); that for `CCn1cc(C(=O)O)c(=O)c2cnc(N3CCCC3)nc21` was -0.697% [at 54.9 µM] (inactive). The same measure, in the same setting: next, `CCN(CCCc1ccccc1)CCCc1ccccc1`: 10.5% [at 54.9 µM] (inactive).

`Cc1c(C)n(CCN(C)C)c2ccc(C(=O)OCCN(C)C)cc12`: the “activity change, negative = inhibition” value is -10.6% (inactive). For `CN1CCC(=C2c3ccccc3Sc3ccccc32)CC1`, the Potency is 39.8 µM (active). As to `CN(C)C(=S)SC(=S)N(C)C`, the “activity change, negative = inhibition” value is -5.39% (inactive). In the case of `O=C(N/N=C/c1ccccc1O)c1ccncc1`, the “activity change, negative = inhibition” value was -10.8% (inactive). For `O=C(CCCN1CCC(O)(c2ccc(Br)cc2)CC1)c1ccc(F)cc1`, the “activity change, negative = inhibition” value was 5.32% [at 54.9 µM] (inactive).

As for `CCCCOc1cc(C(=O)NCCN(CC)CC)c2ccccc2n1`, the Potency result was “inactive”. For `CN1CCN(C(c2ccccc2)c2ccccc2)CC1`, the “activity change, negative = inhibition” value was 9.97% [at 54.9 µM] (inactive). On the same count and under the same terms, next, `CCCCCCCCCCCCCCCCOP(=O)([O-])OCC[N+](C)(C)C`: -8.52% (inactive). Turning to `COC(=O)[C@@H]1CC2=CC(=O)CC[C@]2(C)[C@@]23O[C@@H]2C[C@@]2(C)[C@@H](CC[C@@]24CCC(=O)O4)[C@H]13`, the “activity change, negative = inhibition” value is 2.18% (inactive). Same read-out and setting: next, `N[C@H](Cc1c[nH]c2ccccc12)C(=O)O`: 0.125% (inactive); `NC(CO)(CO)CO`: -0.67% (inactive); `CCOC(=O)OC(C)OC1=C(C(=O)Nc2ccccn2)N(C)S(=O)(=O)c2ccccc21` (configuration not stated): 5.97% (inactive). Same read-out and setting: the value for `CN(C)CCOc1ccccc1Cc1ccccc1` was -10.9% (inactive); that for `CC(=O)OCC(=O)[C@@]1(OC(C)=O)[C@@H](C)C[C@H]2[C@@H]3C[C@H](F)C4=CC(=O)C=C[C@]4(C)[C@@]3(F)[C@@H](O)C[C@@]21C` was -14.3% (inactive).

On to `CCN1CCCC1=O`, for which the “activity change, negative = inhibition” value is -6.7% (inactive). As for `O=C(COc1ccc(Cl)cc1)N1CCN(Cc2ccc3c(c2)OCO3)CC1`, the Potency result was “inactive”. Turning to `Clc1ccc2c(c1)CCc1cccnc1C2=C1CCNCC1`, the “activity change, negative = inhibition” value was -4.7% (inactive). As for `CCC(=O)c1c(O)cc(O)cc1O`, the “activity change, negative = inhibition” value was -10.8% (inactive).

For `CN1CCC[C@@H]1c1cccnc1`, the “activity change, negative = inhibition” value was -0.742% (inactive).
